Screens (PubChem)
Hedgehog inh: Sonic Hedgehog pathway inhibition. Shh-LIGHT2 Gli-luciferase reporter, 30 h. inhibition, % (no concentration beside the values). 22,000 compounds, 2.1% hits. AID 2313;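 active = mean inhibition across valid replicates above about 65%, limit read from the data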;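 note: pathway switched on by Shh-conditioned medium diluted 1 in 25 in low serum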
PD-1 reversal: reversal of PD-1 mediated T-cell inhibition; primary human CD4 T cells, PD-L1 beads, CellTiter-Glo 96 h; activation, % (concentration not given with the values); 29,000 tested, under 10 active; AID 2316; call rule not given here;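 note: 0% = median vehicle wells and 100% = positive control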
NOMO-1 viab: STK33 inhibitor candidate reducing NOMO-1 cell viability; inhibition, % (no concentration beside the values); NOMO-1 AML viability, CellTiter-Glo luminescence, 72 h; 37,000 compounds, 7.5% hits; AID 2330; in the data active = inhibition above about 80%
YB-1 expression: YB-1 expression inhibition; U2OS, qRT-PCR YB-1 vs CDIP delta delta Cp, 16 h; stronger effect = higher value; zero = DMSO, each unit about twofold; delta delta Cp (YB-1 minus CDIP) (no concentration beside the values); 30,000 compounds, 0.37% hits; AID 434959;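 active = delta delta Cp rounded down to an integer at or above 3, about 3 SD of DMSO wells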;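 note: higher means less YB-1 transcript or more CDIP transcript relative to DMSO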
MITF inh: blocks MITF activity; TRPM1 promoter luciferase, luminescence, 24 h; inhibition, % (concentration not given with the values); 37,000 compounds, 0.28% hits; AID 2240; in the data active = inhibition above about 85%;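 note: human melanocyte line stably carrying TRPM1 promoter luciferase reporter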
Active calls of the source: *; ? = inconclusive; · = not tested or not shown. Hits are enriched below; roughly 7.4% of the tested compounds scored in any of these assays.

SMILES | Hedgehog inh | PD-1 reversal | NOMO-1 viab | YB-1 expression | MITF inh
C[C@@H]1CN([C@@H](C)CO)C(=O)c2cccc(NC(=O)Nc3ccc(F)cc3)c2O[C@H]1CN(C)S(=O)(=O)c1ccc(F)cc1 | -52 | 0 | 4 | 0.081 | -6
CCN(C(=O)c1cnccc1C(F)(F)F)c1nc2cc(Cl)ccc2s1 | · | 0 | 48 | -0.011 | -74
COc1ccc(NC(=O)Nc2ccc3c(c2)CC(=O)N([C@H](C)CO)C[C@@H](C)[C@@H](CN(C)Cc2ccc(-c4ccccc4)cc2)O3)cc1 | 13 | -2 | 112* | -0.13 | 4
O=c1[nH]ncc(NCC2CCCO2)c1Cl (configuration not stated) | ? | -1 | 18 | 0.27 | 7
O=C(CSc1nc(-c2ccc(Cl)cc2)cc(C(F)(F)F)n1)c1ccccc1 | · | 0 | 32 | · | -18
COc1ccc(NC(=O)Nc2cccc3c2O[C@@H](CN(C)S(=O)(=O)c2ccc(Cl)cc2)[C@@H](C)CN([C@@H](C)CO)C3=O)cc1 | 101* | · | 24 | 0.044 | -8
COc1cccc(S(=O)(=O)N2CCCC2C(=O)O)c1 (configuration not stated) | · | 1 | 6 | · | -17
COc1ccc(NC(=O)Nc2ccc3c(c2)C(=O)N([C@H](C)CO)C[C@H](C)[C@H](CN(C)S(=O)(=O)c2ccc(F)cc2)O3)cc1 | · | -1 | 49 | 10* | 0
CN(C)S(=O)(=O)c1ccc2c(c1)/C(=C/c1cc3c([nH]1)CCCC3)C(=O)N2 | -17 | 0 | 73 | -0.37 | -61
COc1ccc(NC(=O)Nc2cccc3c2O[C@H](CN(C)Cc2ccc(C(=O)Nc4ccccc4N)cc2)[C@H](C)CN([C@H](C)CO)C3=O)cc1 | · | -2 | 140* | -0.34 | 23
COc1ccc(OC)c(NC(=O)C(C)N(c2ccc(C)c(C)c2)S(C)(=O)=O)c1 (configuration not stated) | · | · | 36 | · | -5
COc1cc(O)c(C(=O)/C=C/c2ccccc2)c(OC)c1 | 21 | · | 93* | 0.14 | -18
Cc1ccc(S(=O)(=O)N(C)C[C@@H]2Oc3ccc(NC(=O)Nc4ccccc4)cc3CC(=O)N([C@H](C)CO)C[C@@H]2C)cc1 | -2 | · | 100* | -0.059 | 31
C[C@@H]1CN([C@@H](C)CO)C(=O)Cc2cc(NC(=O)CCCCCC(=O)Nc3ccccc3N)ccc2O[C@@H]1CN(C)CC1CCCCC1 | · | 1 | 136* | -0.16 | 5
C[C@@H]1CN([C@H](C)CO)C(=O)Cc2cc(NC(=O)Nc3ccccc3)ccc2O[C@@H]1CN(C)Cc1ccc(C(=O)Nc2ccccc2N)cc1 | · | 0 | 108* | 0.27 | -19
Cc1ccc(S(=O)(=O)Nc2ccc3c(c2)C(=O)N([C@@H](C)CO)C[C@H](C)[C@@H](CN(C)Cc2ccc(Cl)c(Cl)c2)O3)cc1 | -1 | -1 | 106* | -0.34 | 6
C=CCN1C(=O)C(O)(CC(=O)c2ccc(OC)c([N+](=O)[O-])c2)c2ccccc21 (configuration not stated) | · | -10 | 119* | · | 21
C[C@@H]1CN([C@@H](C)CO)C(=O)c2cc(NC(=O)Nc3ccccc3)ccc2O[C@@H]1CN(C)C(=O)Nc1ccc(C(F)(F)F)cc1 | -16 | -3 | 102* | 0.25 | 27
C[C@H]1CN([C@@H](C)CO)C(=O)c2cc(NC(=O)Nc3ccccc3)ccc2O[C@H]1CN(C)Cc1ccc(C(F)(F)F)cc1 | · | 1 | 14 | -0.16 | 7
O=C(CNS(=O)(=O)c1cc(Cl)ccc1Cl)Nc1ccc2c(c1)OCCO2 | · | · | 5 | · | -28
C[C@@H]1CN([C@H](C)CO)C(=O)c2cccc(NC(=O)Nc3ccc(C(F)(F)F)cc3)c2O[C@@H]1CN(C)S(=O)(=O)c1cccs1 | ? | · | 101* | -0.058 | 24
Cc1ccc(-c2csc3nnc(SCC(=O)c4ccc(Cl)c(Cl)c4)n23)cc1 | · | -6 | 103* | · | 32
Cc1ccc(NC(=O)CSC2CC(=O)N(c3ccc(Cl)cc3)C2=O)cc1 (configuration not stated) | · | · | -36 | · | -14
O=C(CSc1nnnn1-c1ccccc1)Nc1ccc(F)c(Cl)c1 | · | 1 | -4 | · | 1
CCn1c(SCC(=O)Nc2cc(Cl)cc(Cl)c2)nnc1-c1cccs1 | · | 3 | -17 | · | 14
O=C1NCc2c1c1c3ccccc3[nH]c1c1[nH]c3ccccc3c21 | 21 | -4 | 97* | 0.31 | 30
c1cncc(-c2nc3ccc4ccccc4c3c3c2CCCC3)c1 | 31 | -1 | 72 | 0.63 | 4
